Measured values as given in PubChem BioAssay.
Calls of active or inactive are those of the source. Unless noted, how the calls were made is not given here.

How the values were obtained:
[1] = system: Wnt5a (protein binding on small-molecule microarray); experiment: small molecules binding Wnt5a protein – biophysical, small-molecule microarray, 635/667 nm fluorescence, primary screen (AID 1142); details: 635 nm fluorescence, higher = more signal;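 further: fluorescence read at 667 nm with signal to noise per printed feature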
[2] = ATP-based viability of Huh7 replicon cells – cell-based, CellTiter-Glo luminescence, basal, 48 h, cytotoxicity control for HCV replication inhibitor project, primary screen (AID 1143); details: higher = more signal, called active from +8 up or from −8 down;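 further: Huh7 hepatoma cells carrying a hepatitis C replication reporter with no stimulus; test concentration not given here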
[3] = Pseudomonas biofilm growth suppression – PAO1 strain, BacTiter-Glo luminescence, LB-PBS, primary screen (AID 1144); details: P. aeruginosa PAO1 biofilm, 12 h, higher = more signal
[4] = basal CRE-LacZ reporter activity in PC12 – cell-based, unstimulated, primary screen (AID 1145); details: no forskolin, luminescence, 4.5 h, higher = more signal, called active from +8 up or from −8 down
[5] = forskolin-driven CRE-LacZ activity in PC12 – cell-based, CRE-LacZ reporter, forskolin-stimulated, primary screen (AID 1146); details: luminescence, 4.5 h, higher = more signal, called active from +8 up or from −8 down;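 further: PC12 cells with 6xCRE LacZ reporter stimulated by forskolin 10 µM; beta-galactosidase reporter signal reflecting CREB driven transcription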
[6] = biological target: Streptavidin (Streptomyces avidinii) (UniProt P22629); experiment: compounds binding control protein streptavidin – biophysical, small-molecule microarray, 635/667 nm fluorescence, artefact control for SMM compound annotation, primary screen (AID 1147); details: higher = more signal;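 further: signal reflects streptavidin binding to arrayed compounds as a control protein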
Chain of Streptavidin (Streptomyces avidinii) (P22629 whole entry, looked up): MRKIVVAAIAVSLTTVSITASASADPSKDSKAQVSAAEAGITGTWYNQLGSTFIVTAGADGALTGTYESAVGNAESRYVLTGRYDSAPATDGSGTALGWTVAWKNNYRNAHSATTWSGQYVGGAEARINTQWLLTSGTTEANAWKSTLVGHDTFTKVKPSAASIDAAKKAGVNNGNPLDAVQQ

[7] = probe aInhba binding on compound microarray – biochemical, small-molecule microarray, 635/667 nm fluorescence, primary screen (AID 1148); details: higher = more signal;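 further: score merges 667nm spot fluorescence with signal-to-noise for antibody binding to printed compounds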
Torsin-1A (Homo sapiens) [8] = biological target: Torsin-1A (Homo sapiens) (UniProt O14656); experiment: TOR1A wild-type binding on microarray – cell lysate, small-molecule microarray, lysate, 635/667 nm, primary screen (AID 1149); details: COS7 hTOR1A-WT lysate, 635 nm fluorescence, higher = more signal
Chain of Torsin-1A (Homo sapiens) (O14656 whole entry, looked up): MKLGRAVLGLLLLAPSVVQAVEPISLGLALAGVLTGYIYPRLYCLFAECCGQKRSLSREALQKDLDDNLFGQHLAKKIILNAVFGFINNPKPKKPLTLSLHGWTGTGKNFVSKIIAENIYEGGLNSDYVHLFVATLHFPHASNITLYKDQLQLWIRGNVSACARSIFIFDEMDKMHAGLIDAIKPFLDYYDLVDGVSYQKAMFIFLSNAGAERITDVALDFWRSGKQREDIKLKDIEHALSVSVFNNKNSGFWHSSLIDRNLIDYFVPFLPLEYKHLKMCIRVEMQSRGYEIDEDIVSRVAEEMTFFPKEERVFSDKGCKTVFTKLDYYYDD

Torsin-1A (Homo sapiens) [9] = biological target: Torsin-1A (Homo sapiens) (UniProt O14656); experiment: torsin A mutant lysate binding on microarrays – cell lysate, small-molecule microarray, COS7 lysate, 635/667 nm fluorescence, primary screen (AID 1150); details: COS7 hTOR1A mutant lysate, 635 nm fluorescence, higher = more signal;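 further: score pools 667 nm emission and signal to noise measuring lysate protein binding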
[10] = system: Sonic hedgehog protein (Shh); experiment: Sonic hedgehog microarray binding compounds – biochemical, small-molecule microarray, 635/667 nm fluorescence, primary screen (AID 1151); details: 635 nm fluorescence, higher = more signal;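 further: Shh protein binding to compounds spotted on small-molecule microarray slides; score combines spot fluorescence intensity with signal-to-noise across triplicate slides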
[11] = optical density shifts of acrAB sulA E. coli – strain DRC41, OD650, 48 h, E. coli filamentation inducer project, primary screen (AID 1152); details: higher = more signal, called active from +8 up or from −8 down;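 further: E. coli MC1000 strain DRC41 lacking acrAB efflux pump and sulA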
[12] = probe aLefty1 binding on compound microarray – biochemical, small-molecule microarray, 635/667 nm fluorescence, primary screen (AID 1153); details: higher = more signal;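 further: score merges spot fluorescence with signal-to-noise ratio from the scanned slide images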
[13] = plasmodial surface anion channel blockers, osmotic lysis – cell-based, P. falciparum Indochina, OD700, 1 h, primary screen (AID 1154); details: P. falciparum Indochina infected RBC osmotic lysis, higher = more signal, called active from +8 up or from −8 down
[14] = plasmodial surface anion channel blockers, osmotic lysis – cell-based, P. falciparum Indochina, OD700, 2 h, primary screen (AID 1155);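 further: lysis reports solute entry through the parasite surface anion channel PSAC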; details: P. falciparum Indochina infected erythrocytes, higher = more signal, called active from +8 up or from −8 down
[15] = changes in parasitized red cell lysis, either direction – P. falciparum Indochina, OD700, 3 h, PSAC antagonist project, primary screen (AID 1156); details: P. falciparum-infected erythrocytes, osmotic lysis, higher = more signal, called active from +8 up or from −8 down
[16] = plasmodial surface anion channel blockers, osmotic lysis – cell-based, P. falciparum Indochina, OD700, 18 h, primary screen (AID 1157); details: P. falciparum Indochina infected erythrocytes, osmotic lysis OD700, 18 h; higher = more signal, called active from +8 up or from −8 down
[17] = S6 kinase pathway phospho-S6 level changes – cell-based, A549, cytoblot, luminescence, serum-stimulated, primary screen (AID 1158); details: 5 h, higher = more signal;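 further: serum-stimulated A549 lung adenocarcinoma cells; signal is phosphorylated S6 detected by cytoblot immunostaining with HRP secondary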
[18] = biological target: NADPH oxidase 2 (Homo sapiens) (UniProt P04839); experiment: compounds shifting NOX2 Amplex Red fluorescence – cell-based, HEK293-NOX2, PMA-stimulated, NOX inhibitor project, primary screen (AID 1159); details: 45 min, higher = more signal, called active from +8 up or from −8 down; further: test concentration not given here
Chain of NADPH oxidase 2 (Homo sapiens) (P04839 whole entry, looked up): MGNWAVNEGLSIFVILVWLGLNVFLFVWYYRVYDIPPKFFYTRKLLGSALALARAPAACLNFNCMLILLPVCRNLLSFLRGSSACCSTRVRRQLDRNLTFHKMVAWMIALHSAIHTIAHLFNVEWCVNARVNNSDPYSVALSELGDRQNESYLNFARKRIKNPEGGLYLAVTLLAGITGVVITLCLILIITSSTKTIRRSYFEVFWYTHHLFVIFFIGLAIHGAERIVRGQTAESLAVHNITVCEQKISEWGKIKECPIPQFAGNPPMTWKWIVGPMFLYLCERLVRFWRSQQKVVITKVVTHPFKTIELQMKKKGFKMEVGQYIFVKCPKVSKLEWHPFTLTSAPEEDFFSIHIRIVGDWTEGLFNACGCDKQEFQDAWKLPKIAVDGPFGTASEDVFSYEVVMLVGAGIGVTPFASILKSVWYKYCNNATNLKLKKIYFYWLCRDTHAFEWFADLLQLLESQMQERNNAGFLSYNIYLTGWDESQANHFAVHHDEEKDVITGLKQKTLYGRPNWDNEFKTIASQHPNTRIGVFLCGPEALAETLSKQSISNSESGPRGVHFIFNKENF

[19] = biological target: NADPH oxidase 4 (Homo sapiens) (UniProt Q9NPH5); experiment: compounds shifting NOX4 Amplex Red fluorescence – cell-based, HEK293-NOX4, tetracycline-induced, NOX inhibitor project, primary screen (AID 1160); details: HEK293-NOX4, Amplex Red H2O2 fluorescence, 45 min; higher = more signal, called active from +8 up or from −8 down
Chain of NADPH oxidase 4 (Homo sapiens) (Q9NPH5 whole entry, looked up): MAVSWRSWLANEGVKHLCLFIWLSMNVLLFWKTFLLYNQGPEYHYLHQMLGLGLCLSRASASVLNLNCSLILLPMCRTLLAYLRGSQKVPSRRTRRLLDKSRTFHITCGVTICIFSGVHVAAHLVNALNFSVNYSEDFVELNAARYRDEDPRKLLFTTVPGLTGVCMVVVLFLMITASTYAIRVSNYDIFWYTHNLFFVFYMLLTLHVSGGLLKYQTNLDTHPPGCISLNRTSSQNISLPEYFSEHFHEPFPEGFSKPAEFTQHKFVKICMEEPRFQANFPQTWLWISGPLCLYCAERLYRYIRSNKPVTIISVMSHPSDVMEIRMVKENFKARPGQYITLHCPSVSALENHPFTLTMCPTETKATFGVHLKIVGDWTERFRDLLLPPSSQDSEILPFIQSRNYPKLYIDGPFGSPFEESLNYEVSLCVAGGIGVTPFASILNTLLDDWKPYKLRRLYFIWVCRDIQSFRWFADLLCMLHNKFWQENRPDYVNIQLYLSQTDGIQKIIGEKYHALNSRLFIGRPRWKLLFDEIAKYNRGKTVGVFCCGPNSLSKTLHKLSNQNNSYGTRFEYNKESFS

[20] = biological target: NADPH oxidase 5 (Homo sapiens) (UniProt Q96PH1); experiment: compounds shifting NOX5 Amplex Red fluorescence – cell-based, HEK293-NOX5, NOX inhibitor project, primary screen (AID 1161); details: HEK293-NOX5, ionomycin, 45 min, higher = more signal
Chain of NADPH oxidase 5 (Homo sapiens) (Q96PH1 whole entry, looked up): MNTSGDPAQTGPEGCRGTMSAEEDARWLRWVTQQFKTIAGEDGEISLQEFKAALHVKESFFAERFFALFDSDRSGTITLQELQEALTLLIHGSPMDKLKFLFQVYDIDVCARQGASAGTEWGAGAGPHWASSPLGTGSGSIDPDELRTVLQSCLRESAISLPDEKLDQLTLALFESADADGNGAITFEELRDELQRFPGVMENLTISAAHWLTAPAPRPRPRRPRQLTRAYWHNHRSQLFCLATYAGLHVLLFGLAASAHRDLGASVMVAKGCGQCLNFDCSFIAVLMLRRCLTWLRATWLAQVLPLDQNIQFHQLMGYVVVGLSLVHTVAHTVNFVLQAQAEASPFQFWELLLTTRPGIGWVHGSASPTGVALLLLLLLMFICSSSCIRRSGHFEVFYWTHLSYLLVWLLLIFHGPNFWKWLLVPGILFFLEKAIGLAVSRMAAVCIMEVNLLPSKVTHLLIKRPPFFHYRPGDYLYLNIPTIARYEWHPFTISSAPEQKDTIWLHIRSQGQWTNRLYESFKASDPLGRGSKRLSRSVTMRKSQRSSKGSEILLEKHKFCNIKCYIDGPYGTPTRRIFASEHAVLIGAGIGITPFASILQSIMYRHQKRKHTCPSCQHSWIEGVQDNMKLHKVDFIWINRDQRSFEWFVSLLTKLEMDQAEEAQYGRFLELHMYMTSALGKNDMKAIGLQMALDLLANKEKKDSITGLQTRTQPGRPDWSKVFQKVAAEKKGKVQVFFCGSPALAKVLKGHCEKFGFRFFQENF

SMILES	composite z-score [1]	z-score [2]	z-score [3]	z-score [4]	z-score [5]	composite z-score [6]	composite z-score [7]	composite z-score (Torsin-1A (Homo sapiens) [8])	composite z-score (Torsin-1A (Homo sapiens) [9])	composite z-score [10]	z-score [11]	composite z-score [12]	z-score [13]	z-score [14]	z-score [15]	z-score [16]	z-score [17]	z-score [18]	z-score [19]	z-score [20]
CCCCO[C@H]1C[C@H]2C(I)=C[C@@H]1C(=O)[C@]21CO1	-0.0784	-0.232 (inactive)	0.0666 (inactive)	0.496 (inactive)	0.672 (inactive)	-0.258	-0.161	-0.336	-0.145	0.816	-1.55 (inactive)	-0.369	-0.0445 (inactive)	0.18 (inactive)	-0.163 (inactive)	-0.16 (inactive)	-0.408	0.0778 (inactive)	0.609 (inactive)	-0.383
CCCCCCc1nc(C2CC2)cc2c1[Si](C(C)C)(C(C)C)O[C@H]2c1ccccc1	-0.0368	0.086 (inactive)	-0.0699 (inactive)	0.134 (inactive)	0.128 (inactive)	0.147	0.0319	0.338	0.378	1.59	-1.27 (inactive)	-0.23	0.0479 (inactive)	-0.0357 (inactive)	0.453 (inactive)	-0.11 (inactive)	-0.653	-3.31 (inactive)	-0.00134 (inactive)	-1.77
COC(=O)[C@@]1(Cc2ccc(F)cc2)[C@H]2c3cc(C(=O)N4CCCC4)n(CCN4CNCC4=O)c3C[C@H]2CN1C(=O)c1ccccc1	0.289	-1.11 (inactive)	-0.917 (inactive)	0.39 (inactive)	-1.08 (inactive)	1.04	0.179	1.51	1.77	-0.164	-1.59 (inactive)	0.497	1.85 (inactive)	0.811 (inactive)	2.24 (inactive)	0.937 (inactive)	1	0.821 (inactive)	-0.489 (inactive)	-5.26
NC(=O)NCC#Cc1ccc2c(c1)[C@]1(C(=O)N2)[C@H](C(=O)O)[C@H]2C(=O)O[C@H](c3ccccc3)[C@H](c3ccccc3)N2[C@@H]1c1ccc(OCCO)cc1	0.0755	-0.175 (inactive)	-0.015 (inactive)	-0.195 (inactive)	-0.746 (inactive)	1.15	-0.102	-0.0721	0.588	0.135	0.215 (inactive)	-0.147	3.93 (inactive)	0.523 (inactive)	0.643 (inactive)	0.247 (inactive)	0.235	2.78 (inactive)	1.14 (inactive)	-0.0124
